Compounds with a hit are over-represented: about 4% of the library has one in this group of screens.
TWEAK Fn14 block = inhibitors of TWEAK-Fn14 interaction signaling; inhibition, % at 10 µM; AID 1159606; actives 2% (n = 360,000); TWEAK-stimulated Fn14 reporter cells, luciferase luminescence, 8 h; in the data active = inhibition above about 50%
HIF-2a inh = inhibitors of HIF-2a; 786-0 RCC cells HIF-2a reporter, luciferase luminescence, overnight; AID 624352; actives 0.72% (n = 360,000); inhibition, % at 18.8 µM;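 active = inhibition of the luminescence signal of 40% or more relative to plate controls, in a single-dose primary screen at 18.75 µM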
TROY NFkB inh = TROY signaling inhibition. inhibition, % at 10 µM. actives 0.98% (n = 360,000). Q293 LMP1-TROYcd NF-kB luciferase reporter, 4 h;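 active = compounds whose plate-normalised and pattern-corrected inhibition of the luciferase reporter signal at the single screening dose is 50% or more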
CF NFkB block = cystic fibrosis NF-kB activation inhibition. KKLEB NF-kB-GFP reporter, PAF-induced, GFP fluorescence overnight. inhibition, % at 5 µM. actives 0.86% (n = 360,000);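 active = at least 50% inhibition at 5 µM, scaled per plate between neutral and stimulator controls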;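 also: PAF is a Pseudomonas aeruginosa culture filtrate used as stimulus; plate controls were PAF-stimulated DMSO wells for no effect and unstimulated DMSO wells for full effect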
Peg3 promoter = reduces Peg3 promoter-driven luciferase expression in HeLa; HeLa PEG-Prom luciferase reporter, luminescence, overnight; actives 1.7% (n = 360,000); inhibition, % at 20 µM;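 active = inhibition of at least 50% at 20 µM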
KKLEB cytotox = counter-screen for CF NF-kB inhibitors: cytotoxicity | KKLEB CF airway cells viability, ATPlite luminescence, overnight; active compounds read low; cells stimulated with P. aeruginosa culture filtrate | actives 0.36% (n = 360,000) | activity change (cytotoxicity), % at 5 µM;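 active = corrected activity change at or below -50% at 5 µM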
* marks the source's active call; other numbers are inactive results; . = no result shown.

SMILES | TWEAK Fn14 block | HIF-2a inh | TROY NFkB inh | CF NFkB block | Peg3 promoter | KKLEB cytotox
O=C(Nc1ccccc1)C1=C[C@@H](C2CCCCC2)C[C@@H](OCc2ccc(CO)cc2)O1 | 57* | -84 | 73* | 24 | -29 | -2
CCC(=O)Nc1ccc(NC(=O)c2ccccn2)cn1 | 47 | -62 | 2 | 4 | -68 | -18
Cc1ccc(NC(=O)COc2ccc(N(C)C(=O)C(C)(C)C)cc2)cc1S(=O)(=O)N1CCCCC1 | 69* | 11 | 39 | 15 | 37 | -4
O=C1CCCN1CCCN1CC(C(=O)N(CCO)Cc2ccccc2)CCC1=O (stereo not given) | -2 | 4 | 6 | -5 | 3 | 18
Cc1cccc(NC(=O)Nc2ccc(Oc3c(F)c(F)c(F)c(F)c3F)cc2)c1 | -5 | -13 | -1 | 12 | 16 | -8
N#CC1=C(N)N2C(=C(C#N)C1c1cccc(Br)c1)Nc1ccccc12 (stereo not given) | 94* | 3 | 73* | 42 | 40 | -50*
Oc1c(C(Nc2nccs2)c2ccc(C(F)(F)F)cc2)ccc2cccnc12 (stereo not given) | 9 | 87* | 1 | 16 | 68* | 2
CSc1cccc(NC(=S)N(CCCN2CCCC2)Cc2cccn2Cc2ccc(Cl)cc2)c1 | -14 | -10 | -9 | 17 | 108* | -13
COc1ccc(C)cc1S(=O)(=O)N1CCN(C(=O)c2ncoc2-c2ccc(C)cc2)CC1 | 85* | 13 | -2 | 1 | -5 | 7
CC(C)C[C@@H](CN)NC(=O)c1nc[nH]c1C(=O)N[C@@H](CC(=O)O)C(=O)CNC[C@H](C)NC(=O)c1nc[nH]c1C(=O)N[C@@H](CC(=O)O)C(=O)O | 11 | 10 | -5 | -31 | -33 | 14
COc1ccccc1-c1cc(C(F)(F)F)nc(N2CCCCC2)n1 | -6 | 5 | 4 | 6 | 3 | -5
CCOC(=O)C(=C1Nc2ccccc2N1)n1c(-c2cccnc2)nc2ccccc21 | 12 | -211 | -70 | . | . | .
COc1ccc(C)cc1NC(=O)/C=C/c1ccc(OC)c(S(=O)(=O)N2CCOCC2)c1 | -26 | 1 | 10 | 2 | 8 | -4
O=C(NC12CCC(O)C(SC1)/C2=N/O)c1ccccc1 (stereo not given) | 83* | 14 | -8 | -10 | 8 | -3
Cc1cccc(C)c1NC(=O)C(c1ccnc2ccccc12)N1CCN(CCN(C)C)CC1 (stereo not given) | . | 15 | . | . | . | .
CNS(=O)(=O)c1cccc(C(=O)OCC(=O)c2cc(C)n(CC3CCCO3)c2C)c1 (stereo not given) | 37 | -140 | 47 | 21 | -126 | -31
Cc1cc(C)n(-c2ccc(C(=O)Nc3ccc(C)c(S(=O)(=O)N(C)C)c3)cc2)n1 | 53* | -8 | 20 | 6 | 20 | 3
COCCn1c(N)c(S(=O)(=O)c2cccs2)c2nc3ccccc3nc21 | 6 | 14 | 16 | -7 | 13 | 9
O=S1(=O)CCN(CCCCc2ccccc2)CC1 | -1 | -5 | -6 | -2 | -6 | -7
O=C(NNC(=O)c1cc(-c2ccccc2)nc2ccccc12)Nc1cccc(Cl)c1 | 39 | -2 | 69* | -25 | 48 | -9
CN1CCN(c2ccc(S(=O)(=O)N3CCCCC3)cc2NC(=O)COc2cccc(Cl)c2)CC1 | 1 | 2 | -9 | 15 | 14 | -15
OC[C@H]1O[C@@H](n2cnc3c(Nc4ccccc4)ncnc32)[C@H](O)[C@@H]1O | -43 | -126 | -24 | 23 | -86 | -21
O=C(NC1CCN(S(=O)(=O)c2ccccc2)CC1)c1ccc(F)cc1 | -2 | -6 | 4 | -4 | -5 | 3
Cc1ccc(-n2ncc3c(NNC(=O)c4ccco4)ncnc32)cc1Cl | 50* | -66 | 19 | 22 | -40 | -13
Cc1ccc(S(=O)(=O)N2[C@@H](c3ccc(Br)cc3)C(C(=O)O)=CC[C@H]2c2ccc(Cl)c(Cl)c2)cc1 | 37 | 11 | 62* | 20 | 11 | 8
SMILES | TWEAK Fn14 block | HIF-2a inh | TROY NFkB inh | CF NFkB block | Peg3 promoter | KKLEB cytotox
Cc1cccc(C)c1NC(=O)C(c1ccccc1)N1CCC(c2ccccc2)CC1 (stereo not given) | . | 8 | . | . | . | .
COc1cc(C=C(c2nc3ccccc3s2)c2nc3ccccc3s2)cc(OC)c1O | 12 | -56 | 5 | -24 | -71 | 8
Cc1sc(-c2ccccn2)nc1OC(=O)c1ccc(Cl)cc1 | 28 | 9 | 58* | 9 | 10 | -6
CCN(CC)CCOC(=O)c1ccc(NC(=O)CCCN2C(=O)S/C(=C/c3ccc(OC)cc3)C2=S)cc1 | 73* | 79* | 45 | 29 | 108* | -1
CCN(CC)c1ccc(-c2nn3c(-c4n[nH]c5c4CCC5)nnc3s2)cc1 | 41 | -119 | 52* | 48 | -17 | -19
CSc1nnc(-c2ccccc2)o1 | -11 | -4 | -10 | -15 | -22 | 9
CCCCCc1cc(=O)oc2c(C(CCN(CC)CC)c3ccc(N(C)C)cc3)c(OC)cc(OC)c12 (stereo not given) | 7 | 4 | 5 | 26 | 100* | -36
Cn1nc(N)c2ncc(-c3ccc(Cl)cc3)nc21 | -29 | -221 | -36 | 7 | -178 | -9
Cc1ccc(C)c(C(=O)CN2C(=O)c3ccccc3S2(=O)=O)c1 | 60* | -53 | 27 | 9 | 1 | 0
COc1cccc(-c2nn(C)c3sc(C(=O)N4CCOCC4)cc23)c1 | -32 | -4 | -30 | -24 | 2 | -7
Cc1csc(NC(=O)CSc2nnc(-c3ccco3)n2C)n1 | 86* | 7 | 81* | 3 | -21 | -1
CCCN(CCC)c1nc(-c2ccccn2)nc2ccccc12 | 25 | 17 | 20 | 4 | 52* | -22
Cc1ccc(C)c(C(=O)Nc2ccncc2)c1 | 18 | 20 | 26 | 15 | 6 | 2
CCOC(=O)C1CCN(C(=O)Cn2nc(CC)n3cccc3c2=O)CC1 | 0 | 9 | 21 | 6 | -11 | 2
CC1(C)CC(=O)C/C(=N/Nc2nc3ccccc3s2)C1 | 69* | -25 | 63* | 2 | -23 | 2
COc1ccc(Br)cc1CN1CCN(Cc2c[nH]c3ccccc23)CC1 | 12 | 16 | -11 | 10 | 52* | -5
CC(=NNC(=S)N1CCN(c2ccccn2)CC1)c1ccccn1 | -4 | -42 | -4 | -13 | -7 | 13
CCN(c1ccccc1)S(=O)(=O)c1cc(C(=O)Nc2ccc(F)c(F)c2)ccc1F | 80* | -24 | 63* | 23 | 42 | 2
O=C(OC(c1ccccc1)c1nccc2ccccc12)c1ccccc1 (stereo not given) | 98* | -31 | 87* | 23 | -25 | -12
O=C(C1CCN(S(=O)(=O)c2cccc3cccnc23)CC1)N1CCN(c2ccc(Cl)cc2)CC1 | 51* | 21 | 41 | 1 | 21 | -12
Cc1nc([N+](=O)[O-])c(SCC(N)=O)n1Cc1ccccc1 | 2 | 13 | 10 | 4 | 7 | 7
COc1ccc(/C=C2\SC(=S)N(CCCC(=O)Nc3ccc(C(=O)O)cc3)C2=O)cc1OC | -22 | 3 | -6 | 5 | 7 | 11
CC(NC(=O)COC(=O)/C(=C/c1cccs1)c1cccs1)c1ccccc1 (stereo not given) | 50* | 22 | 39 | 17 | 35 | 8
